Values joined by “and” are separate entries in the source; they are usually repeats but may differ in a detail not shown here. Identical values can stand only once. Hit rate of the full screen: of about 4,400 compounds, about 390 (8.9%) showed an effect of 50% or more. The full list was thinned out, with strong results kept by preference.
Tested on: Trypanosoma brucei
Experiment: DNDI: Inhibition of Human African Trypanosomiasis, SBRI 427, in vitro at 2 ug.mL-1
Format: functional

| Compound | % inhibition |
| --- | --- |
| O/N=C(\NC1CCCCC1)c1cccnc1OCC(F)(F)F | 71% |
| O/N=C(/c1ccc(Oc2ccc3ccccc3c2)nc1)N1CCC2CCCCC2C1 (configuration not stated) | 28% |
| O/N=C(\NC1CCCCC1)c1ccnc(Oc2ccc(Cl)cc2)c1 | 99% |
| Cc1ccc(/C(=N/O)N2CCCCC2)c(Oc2ccc3oc4ccccc4c3c2)n1 | 7% |
| Cc1ccc(/C(=N/O)NCc2cccnc2)c(Oc2c(F)c(F)cc(F)c2F)n1 | 35% |
| CCCCN(C)Cc1coc(-c2ccccc2)n1 | 6% |
| Cc1ccccc1NCc1coc(-c2ccccc2F)n1 | -5% |
| Cc1ccc(/C(=N/O)N2Cc3ccccc3C2)c(Oc2cccc(C(C)C)c2)n1 | 0% |
| COc1ccc(-c2nc(CNCCCn3ccnc3)co2)cc1 | 6% |
| C#CCNCc1coc(-c2ccc(Cl)cc2Cl)n1 | 3% |
| COc1cccc(CNCc2coc(-c3ccccc3C)n2)c1 | 15% |
| CCOc1ccccc1-c1nc(CN2CCN(c3cc(C)nc4ccccc34)CC2)co1 | 14% |
| Cc1ccc(Oc2nc(C)ccc2/C(=N/O)NCC(C)(C)C)c(C)c1 | 11% |
| Cc1ccc(-c2nc(CNC[C@@H]3CCCO3)co2)cc1 | 12% |
| CCOc1ccc(Oc2nc(C)ccc2/C(=N/O)N2CC(C)CC(C)C2)cc1 (configuration not stated) | 8% |
| CCOC(=O)C1CCCN(Cc2coc(-c3ccccc3Cl)n2)C1 (configuration not stated) | 4% |
| Cc1ccc(/C(=N/O)N2CCCC2)c(Oc2ccc3ccccc3c2)n1 | 25% |
| O/N=C(/c1cccnc1OCc1cccc(F)c1)N1CCCc2ccccc21 | -2% |
| COC(=O)C1CCN(/C(=N\O)c2cccnc2OCC(C)C)CC1 | 5% |
| CC1CCCC(NCc2coc(-c3cccc4ccccc34)n2)C1C (configuration not stated) | 71% |
| Cc1ccc(/C(=N/O)N2CCCN(C)CC2)c(Oc2cc(Cl)ccc2Cl)n1 | 55% |
| CCOc1ccccc1-c1nc(CNC(C)c2ccc(C)cc2)co1 (configuration not stated) | 15% |

| Compound | % inhibition |
| --- | --- |
| COc1cc(C)ccc1Oc1nc(C)ccc1/C(=N/O)Nc1ccccc1 | -6% |
| COc1ccc(Oc2cc(/C(=N/O)NC3CCC3)ccn2)cc1 | 100% |
| O/N=C(\NCc1ccccc1)c1cccnc1Oc1ccc(-n2cncn2)cc1 | 21% |
| CCN(CCC#N)Cc1coc(-c2cc(OC)c(OC)c(OC)c2)n1 | -11% |
| O/N=C(\NC1CCCC1)c1ccc(Oc2cc(Cl)ccc2Cl)nc1 | 99% |
| Cc1cc(C)cc(CN/C(=N\O)c2cccnc2Oc2ccc(C)c3c2CCC3)c1 | 69% |
| O/N=C(\NCC1CCCCC1)c1ccc(Oc2cccc3ccccc23)nc1 | 24% |
| CN1CCCC1CCNCc1coc(-c2ccc(Br)cc2)n1 (configuration not stated) | 97% |
| CN(CC#N)Cc1coc(-c2cccs2)n1 | -11% |
| COc1cccc(CN/C(=N\O)c2cccnc2OC2CCC2)c1 | -1% |
| Oc1ccc(-c2nc(CNC3C[C@H]4CC[C@@H]3C4)co2)cc1 (some centres not stated) | 11% |
| COc1ccc(Oc2nc(C)ccc2/C(=N/O)NCCN(C)C)cc1 | 0% |
| O/N=C(/c1cccnc1Oc1ccc(-n2cncn2)cc1)N1CCCc2ccccc21 | 10% |
| O/N=C(/c1cccnc1OCc1cccc(F)c1)N1CCN(c2ccccc2)CC1 | -1% |
| C=CCN1CCN(/C(=N\O)c2ccc(C)nc2Oc2ccc(C)cc2)CC1 | 30% |
| Cc1ccc(Oc2ncccc2/C(=N/O)NCC(C)C)c2c1CCC2 | 100% |
| Cc1ccc(-c2nc(CNc3ccccc3C)co2)cc1 | -4% |
| COc1cc(C)ccc1Oc1nc(C)ccc1/C(=N/O)NCC1CC1 | 100% |
| Cc1ccc(/C(=N/O)NC2CCc3ccccc32)c(Oc2cc(Cl)ccc2Cl)n1 (configuration not stated) | -38% |
| CCN1CCN(Cc2coc(-c3ccc(C(F)(F)F)cc3)n2)CC1 | 10% |
| C[C@@H]1C(NCc2coc(-c3cccc4ccccc34)n2)C[C@H]2C[C@@H]1C2(C)C (some centres not stated) | 95% |
| Fc1cccc(-c2nc(CN3CCN(c4ncccn4)CC3)co2)c1 | 6% |

| Compound | % inhibition |
| --- | --- |
| O/N=C(/c1ccnc(Oc2cccc3ccccc23)c1)N1CCSC1 | 22% |
| CC(C)C(C)NCc1coc(-c2ccc(C(C)(C)C)cc2)n1 (configuration not stated) | 72% |
| Cc1ccc(-c2nc(CNC(C)C(C)C)co2)cc1 (configuration not stated) | 41% and 29% |
| Cc1cc(C)cc(Oc2ccc(/C(=N/O)NCC3CCCCC3)cn2)c1 | 21% |
| Cc1ccc(/C(=N/O)N2CCN(c3ccccc3)CC2)c(Oc2ccc(F)cc2)n1 | 20% |
| C[C@@H]1C(NCc2coc(-c3ccccc3Br)n2)C[C@H]2C[C@@H]1C2(C)C (some centres not stated) | 100% |
| CN(/C(=N\O)c1cccnc1OCc1cccc(F)c1)C1CCCCC1 | -3% |
| CCCN(CC1CC1)/C(=N\O)c1ccc(C)nc1Oc1cccc(C)c1 | -4% |
| O/N=C(\NC1CCCC1)c1ccc(Oc2cccc3c2CCCC3)nc1 | 97% |
| CC(CNCc1coc(-c2cccc3ccccc23)n1)c1ccccc1 (configuration not stated) | 8% |
| Fc1cccc(-c2nc(CN(Cc3ccccn3)Cc3ccccn3)co2)c1 | 4% |
| COc1cc(C)ccc1Oc1ncccc1/C(=N/O)N(C)C1CCN(C)CC1 | -9% |
| O/N=C(/c1ccc(Oc2cc(Cl)ccc2Cl)nc1)N1CCN(C2CCCC2)CC1 | 22% |
| CC(C)N(C)Cc1coc(-c2ccccc2Cl)n1 | 4% |
| COc1ccc(Oc2nc(C)ccc2/C(=N/O)NCc2ccc(C)o2)cc1 | 16% |
| Cc1ccc(/C(=N/O)NC(C)C)c(Oc2cccc(C(C)C)c2)n1 | 7% |
| CSc1ccc(Oc2nc(C)ccc2/C(=N/O)N2CCSCC2)cc1C | 12% |
| COc1ccc(-c2nc(Cn3nc(N)cc3C)co2)cc1 | 25% |
| CCOc1ccccc1-c1nc(CNc2ccccc2)co1 | 6% |
| O/N=C(/c1cccnc1Oc1ccc(Cl)cc1)N1CCC2CCCCC2C1 (configuration not stated) | -20% |
| O/N=C(\NC1CC1)c1ccc(Oc2ccc3oc4ccccc4c3c2)nc1 | 82% |
| CSCCN/C(=N\O)c1cccnc1Oc1c(F)cccc1F | 78% |

| Compound | % inhibition |
| --- | --- |
| Cc1ccc(/C(=N/O)NCc2ccccc2C)c(Oc2cc(Cl)ccc2Cl)n1 | 18% |
| O/N=C(\NC1CCCCC1)c1cccnc1Oc1c(F)cccc1F | 99% |
| COCCN(CCOC)Cc1coc(-c2ccc(C)cc2)n1 | 28% |
| C=CCN(Cc1coc(-c2cccc(OC)c2)n1)c1ccccc1 | 35% |
| O/N=C(\NCc1ccccn1)c1cccnc1Oc1ccc(F)cc1Cl | 20% |
| Cc1cc(C)cc(CN/C(=N\O)c2cccnc2Oc2c(F)c(F)cc(F)c2F)c1 | -3% |
| COc1cccc(-c2nc(CN(C)C(C)(C)C)co2)c1 | 31% |
| C=CCN(C)Cc1coc(-c2ccc(OC)cc2)n1 | 18% |
| CCCCNCc1coc(-c2ccccc2)n1 | 20% |
| COc1ccc(Oc2nc(C)ccc2/C(=N/O)N2CCSC2)cc1 | 27% |
| Cc1ccc(-c2nc(CNc3cc[nH]n3)co2)cc1 | 10% |
| Cc1ccc(/C(=N/O)N2CCC(N(C)C)C2)c(Oc2cccnc2)n1 (configuration not stated) | 7% |
| N/C(=N\O)c1cccnc1OCc1cccc(F)c1 | -4% |
| Cn1nc(C(C)(C)C)cc1NCc1coc(-c2ccc(C(F)(F)F)cc2)n1 | -8% |
| COc1ccc(Oc2ncccc2/C(=N/O)NCc2cc(F)cc(F)c2)cc1 | 39% |
| CC(C)c1ccc(NCc2coc(-c3ccc(F)cc3)n2)cc1 | 7% |
| CC(C)c1nccn1Cc1coc(-c2ccc(C(F)(F)F)cc2)n1 | -2% |
| COc1cccc(Oc2ccc(/C(=N/O)NC3CCCCC3)cn2)c1 | 98% |
| CC(C)(C)c1ccc(CNCc2coc(-c3cccc4ccccc34)n2)cc1 | -1% |
| CSc1ccc(Oc2nc(C)ccc2/C(=N/O)N2C(C)CCC2C)cc1C (configuration not stated) | 23% |
| COCC(C)N/C(=N\O)c1cccnc1Oc1ccc(F)cc1 (configuration not stated) | 13% |
| CCCCN(CCC#N)Cc1coc(-c2ccc(C(C)(C)C)cc2)n1 | 3% |

| Compound | % inhibition |
| --- | --- |
| CCN(CC)CCN(CC)Cc1coc(-c2cccs2)n1 | 1% |
| Cc1ccc(/C(=N/O)n2nc(C)cc2C)c(Oc2ccc3ccccc3c2)n1 | 6% |
| COc1ccc(-c2nc(CN3CCCCC3)co2)cc1 | 4% |
| Cc1ccc(-c2nc(CN(Cc3ccccn3)Cc3ccccn3)co2)cc1 | 83% |
| COC(=O)C1CCN(Cc2coc(-c3cccc(F)c3)n2)CC1 | 6% |
| C/C(=C\C#N)N/C(=N\O)c1ccnc(Oc2cc(C)ccc2C(C)C)c1 | 21% |
| CN(Cc1cccnc1)/C(=N\O)c1ccnc(Oc2cccc(F)c2)c1 | 2% |
| CSCCN/C(=N\O)c1ccc(C)nc1Oc1ccc2ccccc2c1 | 7% |
| CCOc1cccc(-c2nc(Cn3ccnc3CC)co2)c1 | -10% |
| COc1ccc(CN/C(=N\O)c2ccc(C)nc2Oc2ccc(F)cc2)cc1 | 30% |
| O=Cc1nccn1Cc1coc(-c2ccc(Br)cc2)n1 | 11% |
| C(=C\c1ccccc1)/CN1CCN(Cc2coc(-c3cccc4ccccc34)n2)CC1 | 19% |
| CCOc1ccccc1-c1nc(CNCc2ccc(C)o2)co1 | 18% |
| CCOc1ccccc1CN/C(=N\O)c1ccnc(Oc2ccc(F)c(F)c2)c1 | 13% |
| CCOc1cccc(Oc2ncccc2/C(N)=N/O)c1 | 10% |
| CCOc1cccc(-c2nc(Cn3cnc(-c4ccccc4)c3)co2)c1 | 11% |
| CCCN(Cc1coc(-c2cccc(C)c2)n1)c1ccccc1 | 7% |
| CN(CCc1ccccc1)Cc1coc(-c2ccc(Cl)cc2Cl)n1 | 11% |
| CC(C)c1cccc(Oc2cc(/C(=N/O)N3CCN(C)CC3)ccn2)c1 | 4% |
